# Compound activity: PubChem, several laboratories
# This is a sample that favours compounds with a hit; in the whole collection about 2.5% have one here.
# FXN GAA850 act: FXN promoter activators, primary screen, cell-based, luciferase luminescence, HEK293 lucGAA850. HEK293 lucGAA850 FXN promoter luciferase reporter, 24 h; percent of 10 µM SAHA response. activation, % at 6 µM. 360,000 tested, 0.56% active;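 active = activation above the average of all compounds screened plus 3 SD, cutoff fixed separately per campaign, cut at about 7.5% in these data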;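 also: 0% = DMSO wells and 100% = 10 µM SAHA wells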
# HIV Env fusion: inhibitors of HIV-1 Env-driven cell-cell fusion, primary screen, HeLa-JRFL effector, CEM21 target cells, luciferase; 360,000 tested, 1.1% active; inhibition, % at 12.3 µM;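 active = mean replicate inhibition score of at least 50 and every replicate individually at or above 50; inconclusive = only one of the two criteria met; inactive = mean below 50 and not all replicates reaching 50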;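 also: 0% = plate neutral controls and 100% = maraviroc near 300 nM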
# PAX8 inh HTS: inhibitors of PAX8-driven TPO luciferase reporter, primary screen, RMG-I cells, single concentration | SteadyGlo, 24 h | inhibition, % at 12.6 µM | 360,000 tested, 1.2% active;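 active = mean replicate inhibition at least 60% with every replicate also reaching 60%; inconclusive = only one of the two criteria is met; inactive = mean below 60% and not all replicates reaching 60%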;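 also: luciferase light reporting Pax8 driven TPO promoter activity; plate controls were median of neutral control wells for no effect and mitoxantrone controls for full effect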
# EWS-Fli inh: EWS/Fli-driven NR0B1 reporter inhibitors, primary screen, A673 cells, NR0B1 luciferase, luminescence, MLPCN library; viability-normalised; inhibition, % at 12.6 µM; 350,000 tested, 0.67% active;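 active = mean inhibition of at least 50% after viability correction, with every replicate also passing that limit; inconclusive = mean reaches 50% but only one of two replicates passes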;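 also: firefly luciferase signal divided by Alamar Blue viability fluorescence both relative to DMSO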
# F508del corr: F508del CFTR correction, initial screen, CFBE line, single point; CFBE cells, YFP halide quenching; stimulated with forskolin plus potentiator P3; % fluorescence drop versus neutral controls; activity (quench increase), % at 7.58 µM; 350,000 tested, 0.36% active; AID 720511, 2013;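 active = mean added fluorescence quench of at least 8% versus neutral control, with both replicates also reaching 8%; inconclusive = only one of the mean or replicate conditions met; inactive = mean below 8% and not both replicates reaching 8%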;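 also: cells transiently co-express mutant CFTR-F508del with the halide-sensitive YFP; corrector assay measuring rescue of mutant channel to the surface after 24 h compound exposure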
# Active calls of the source: *; i = inactive; ? = inconclusive; . = no result given; [ ] = remark or other dose.
SMILES,FXN GAA850 act,HIV Env fusion,PAX8 inh HTS,EWS-Fli inh,F508del corr
Cc1cccc(N2CCN(C(=S)Nc3ccc4nc(N5CCN(C)CC5)cc(C)c4c3)CC2)c1C,1,26,5,56*,-15
COc1ccc(-c2cccc(-c3cc(=O)oc4cc(OC)cc(OC)c34)c2)cc1,0,-29,58,53*,3
COc1ccc2c3c([nH]c2c1)[C@@H](CO)N(C(=O)C1CCC1)CC31CN(Cc2cccc(F)c2)C1,.,.,-21,0,-1
CC(C)(C)NCC(=Cc1ccccc1)C(=O)c1ccccc1,-14,-408,74*,57*,-8
O=C(CSc1nc2ccccc2c(=O)n1CCCN1CCOCC1)Nc1ccc(F)c(Cl)c1,1,71*,24,3,-3
C[C@@H]1CCCCO[C@@H](CN(C)Cc2ccc(Cl)c(Cl)c2)[C@@H](C)CN([C@@H](C)CO)C(=O)c2cc(NS(=O)(=O)c3ccc(F)cc3)ccc2O1,.,-1[16.7 µM],-3,2,0
Cn1c(C(=O)N2CCN(c3nc4ccccc4s3)CC2)cc2sccc21,-2,71*,.,.,.
OC(CNc1ccnc2cc(Cl)ccc12)CNC1CCCCC1 (centres undefined),-1,2,29,24,.
CC(C)(C)C1=CC(=Nc2ccccc2N)C=C(C(C)(C)C)C1=O,6,.,56,19,-4
C=CC[C@H](CC(=O)N(CCO)Cc1ccccc1)C(=O)N[C@@H](COC(=O)[C@@H](CC=C)Cc1ccc(F)cc1)Cc1c[nH]c2ccccc12,-9,-180,69*,0,1
O=Nc1ccc(O)c2ncccc12,-13,i,0,72*,16*
Oc1[nH]c2ccc(Br)cc2c1N=NC(=S)Nc1ccc(F)cc1,-2,33,70*,44,?
CCN(Cc1nc2cc(Cl)ccc2c(=O)[nH]1)C(=O)c1cc(C2CC2)nn1-c1ccccc1,4,86*,14,-1,3
C[C@@H](c1ccccc1)N1C[C@H]2CCCN2c2cc(Br)ccc2S1(=O)=O,-5,-26,36,63*,1
CN(C)CCn1c(=O)n(-c2ccc(F)cc2)c(=O)c2c3c(sc21)CCCCC3,3,?,23,15,1
C[C@@H]1CN([C@@H](C)CO)C(=O)Cc2cc(NS(=O)(=O)c3ccccc3)ccc2O[C@H]1CN(C)Cc1ccc(C(F)(F)F)cc1,.,.,92*,.,-4
CN(C)c1ccc(-c2nc3ccccc3c(=O)[nH]2)cc1,-2,-15,81*,62*,-3
O=C(Nc1ccc2c(c1)[C@H]1C[C@H](CC(=O)N3CCOCC3)O[C@H](CO)[C@H]1O2)NC1CCCC1,.,.,-12,-3,-2
O=C(Nc1ccc2c(c1)OCO2)c1nn(-c2ccccc2)c(=O)c2ccccc12,-2,20,3,.,.
COc1ccc(NC(=O)Nc2ccc3c(c2)CC(=O)N([C@H](C)CO)C[C@H](C)[C@H](CN(C)Cc2ccc(Oc4ccccc4)cc2)O3)cc1,.,22[16.7 µM],21,18,-3
C[C@H]1CCCCO[C@H](CN(C)C(=O)Cc2ccccc2)[C@@H](C)CN([C@@H](C)CO)C(=O)c2cc(NC(=O)Nc3ccc4c(c3)OCO4)ccc2O1,.,30[16.7 µM],-4,3,0
O=C(CSc1nnc(-c2ccccc2)o1)Nc1ccccc1F,-5,40,26,78*,2
COc1ccccc1N=C1SC(C(=O)Nc2cccc(Cl)c2Cl)C(N)=C1C(N)=O (centres undefined),-5,-15,-6,55*,9.5*
CC1=NC(=O)C(N=Nc2ccccc2)N1c1ccccc1 (centres undefined),6,.,.,.,.
CCOC(=O)c1c(C)c(C(=O)N2CCN(c3cccc(Cl)c3)CC2)c(C)n1C,2,57*,.,.,.
SMILES,FXN GAA850 act,HIV Env fusion,PAX8 inh HTS,EWS-Fli inh,F508del corr
Cc1cc(Cl)ccc1OCC(=O)N1CC(C)CC(C)C1 (centres undefined),3,-37,-18,.,.
C[C@H](CO)N1C[C@H](C)[C@H](CN(C)S(=O)(=O)c2cccs2)OCCCC[C@H](C)Oc2ccc(NC(=O)NC3CCCCC3)cc2C1=O,.,-5[16.7 µM],104*,14,2
C[C@H](O)C#Cc1ccc([C@@H]2[C@H]3CN(S(=O)(=O)Cc4ccccc4)CCCCN3[C@H]2CO)cc1,.,.,17,-2,-4
CC(=O)c1ccc([C@H]2C[C@@]34CN(C(=O)OC(C)(C)C)S(=O)(=O)[C@H]3C[C@H]2O4)cc1,-2,68*,1,-11,3
COc1ccc(S(=O)(=O)Nc2ccc3c(c2)CC(=O)N([C@H](C)CO)C[C@@H](C)[C@H](CN(C)S(=O)(=O)c2cccs2)O3)cc1,.,29[16.7 µM],-23,-1,-1
O=C(CSc1nnc(-c2ccc(Br)cc2)o1)Nc1cccc(C(=O)O)c1,3,88*,83*,.,2
C[C@@H]1CCCCO[C@H](CN(C)S(=O)(=O)c2ccccc2)[C@@H](C)CN([C@H](C)CO)C(=O)c2cc(NS(=O)(=O)c3cn(C)cn3)ccc2O1,.,-4[16.7 µM],2,-8,-2
C[C@@H]1CN([C@@H](C)CO)C(=O)Cc2cc(NC(=O)Nc3ccc(C(F)(F)F)cc3)ccc2O[C@H]1CN(C)Cc1ccc2c(c1)OCO2,.,29[16.7 µM],80*,14,0
Cc1onc(-c2c(F)cccc2Cl)c1C(=O)OCC(=O)NC(c1ccccc1)c1ccccc1,0,93*,.,.,.
C[C@@H]1CN([C@H](C)CO)C(=O)c2cc(NC(=O)Cc3ccccc3)ccc2O[C@@H]1CN(C)S(C)(=O)=O,.,1[16.7 µM],-1,2,8.0*
N=c1c2c(-c3ccccc3)c(-c3ccccc3)n(Cc3ccco3)c2ncn1CCCN1CCOCC1,7,75*,?,5,3
CCCN1C[C@H](C)[C@@H](OC)CN(C)C(=O)c2cc(NC(=O)Nc3ccccc3F)ccc2OC[C@@H]1C,.,21[16.7 µM],4,0,-1
COC(=O)C[C@@H]1CC[C@H]2[C@H](COc3ccc(NC(=O)Nc4cccc(Cl)c4)cc3C(=O)N2C)O1,.,-4[16.7 µM],14,?,0
CCn1c(=O)c(CCC(=O)N2CCN(c3ccccn3)CC2)c(C)c2c(C)nn(-c3cccc(C)c3)c21,0,58*,-3,11,-1
O=[N+]([O-])c1ccc(C2CCCC/C2=N/OCc2ccc(F)cc2)c([N+](=O)[O-])c1 (centres undefined),2,65*,.,.,.
Cc1nc2ccccn2c1C(=O)NNS(=O)(=O)c1ccc(C(C)(C)C)cc1,0,72*,24,.,.
O=C(N/N=C/c1ccncc1)c1cc(C2CC2)nc2ccccc12,2,.,.,.,.
COc1ccc(-c2oc3cc(O)c(OC)c(O)c3c(=O)c2OC)cc1O,-3,-37,63*,36,3
CN(C)CC#Cc1ccc([C@@H]2[C@@H](CO)N3CCCCN(C(=O)NC4CCCC4)C[C@@H]23)cc1,.,.,-1,-13,0
O=C(N[C@@H]1CC[C@@H](CCn2cc(-c3ccccc3)nn2)O[C@H]1CO)c1ccccc1F,.,20[16.7 µM],-6,21,0
